# Hits are enriched below; roughly 7.2% of the tested compounds scored in any of these assays.
# HEK cytotox: Cytotoxic Profiling in HEK 293 Cell Line of Diverse Libraries Using Quantitative High-Throughput Screening; HEK 293 viability, ATP luminescence (CellTiter-Glo), 48-72 h; Potency, µM (doses to about 115 µM), inactives show top-dose activity change, negative = cytotoxicity, most hits filed as inhibitors; 94,000 compounds, 6.6% hits; note: % is set by controls: 0 for no effect and ±100 for the full control effect; nearly all actives have a fitted effect of over 60% in size
#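 Cells seeded first (HEK 293, 250 cells/well), then compound added by pintool. Incubation ran 48 or 72 hr at 37 degree Celsius. CellTiter-Glo was added and luminescence imaged after 10 min at room temperature.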
# NPR1 antag: Natriuretic polypeptide receptor (hNpr1) antagonism - Primary qHTS | Atrial natriuretic peptide receptor 1 (Homo sapiens), P16066 | HEK293 hNpr1 GloSensor cGMP, ANP-stimulated luminescence | 76,000 compounds, 1.6% hits | Potency, µM (series often up to 46.3 µM), inactives show at the top dose activity change, negative = inhibition, usual class: inhibitors; calls by dose curve; note: % is set by controls: 0 for no effect and ±100 for the full control effect; nearly all actives have a fitted effect of over 60% in size
#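 Compound pre-incubated 30 min at room temperature on GloSensor-loaded HEK293 cells stably carrying hNpr1 and the pGS-40F cGMP biosensor. Stimulation uses hNppA at 0.1 nM final; luminescence is taken at baseline and 20 min post-agonist.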
# NIH3T3 tox: Cytotoxic Profiling in NIH 3T3 Cell Line of Diverse Libraries Using Quantitative High-Throughput Screening; 94,000 compounds, 4.3% hits; AID 1345082, 2018; Potency, µM (highest dose often 96.7 µM), for the others: at the top dose activity change, negative = cytotoxicity, usual class: inhibitors; NIH 3T3 viability, CellTiter-Glo ATP luminescence, 48-72 h; note: % is set by controls: 0 for no effect and ±100 for the full control effect; nearly all actives have a fitted effect of over 55% in size
#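 NIH 3T3 cells at 400 cells/well received 23 nL of compound by pintool and were incubated 48 or 72 h at 37 °C. Viability was read as ATP-coupled CellTiter-Glo luminescence.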
# SNCA expr inhib: Primary qHTS assay for inhibitors of alpha-synuclein gene (SNCA) expression. Potency, µM (titrated, usually from 57.2 µM), for inactives: at the top dose activity change, negative = inhibition, hits mostly inhibitors. AID 1671194, 2021. HEK-293 SNCA-luciferase knock-in, luminescence, 24 h. 140,000 compounds, 0.17% hits;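 note: plate controls were DMSO cells for no effect and cell-free wells for full effect; nearly all actives have a fitted effect of over 45% in size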
# FLuc inh: Firefly luciferase inhibition profiling of diverse chemical library using quantitative high-throughput screening | Luciferin 4-monooxygenase (Photinus pyralis), P08659 | purified P. pyralis luciferase, luminescence, biochemical | Potency, µM (titrated, usually from 115 µM), actives largely listed as inhibitors | 76,000 compounds, 2.5% hits; note: % is set by controls: 0 for no effect and ±100 for the full control effect; nearly all actives have a fitted effect of over 65% in size
# Target sequence (P08659 whole entry, looked up): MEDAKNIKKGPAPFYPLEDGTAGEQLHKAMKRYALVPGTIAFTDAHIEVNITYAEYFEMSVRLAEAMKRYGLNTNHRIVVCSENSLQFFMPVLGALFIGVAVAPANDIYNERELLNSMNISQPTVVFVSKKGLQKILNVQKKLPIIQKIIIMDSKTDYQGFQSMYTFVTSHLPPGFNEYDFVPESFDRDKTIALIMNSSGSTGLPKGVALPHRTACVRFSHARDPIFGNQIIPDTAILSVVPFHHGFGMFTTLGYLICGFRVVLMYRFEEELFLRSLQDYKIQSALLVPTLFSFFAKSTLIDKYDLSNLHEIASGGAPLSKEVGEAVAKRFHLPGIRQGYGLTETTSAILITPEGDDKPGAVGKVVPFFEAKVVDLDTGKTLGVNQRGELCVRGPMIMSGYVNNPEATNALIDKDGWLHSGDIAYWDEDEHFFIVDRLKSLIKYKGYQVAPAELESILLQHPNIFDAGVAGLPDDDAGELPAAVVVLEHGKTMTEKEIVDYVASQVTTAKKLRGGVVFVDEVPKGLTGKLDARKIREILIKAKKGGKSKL
#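 Purified P. pyralis luciferase (10nM final) in 50mM Tris acetate pH 7.5, 10mM Mg acetate, 0.01% Tween-20, 0.05% BSA with 10uM D-luciferin and 10uM ATP. Compounds titrated qHTS. Luminescence imaged on CCD.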
# HEK293 viab: GF-AFC viability counterscreen for inhibitors of alpha-synuclein gene (SNCA) expression; Potency, µM (series often up to 57.1 µM), for inactives: at the highest dose activity change, negative = cytotoxicity, actives largely listed as cytotoxic; 150,000 compounds, 0.12% hits; AID 1671193, 2021; HEK-293-SNCA-luc viability, GF-AFC fluorescence, 24 h;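 note: 0% = DMSO-treated cells and -100% = medium-only wells without cells; nearly all actives have a fitted effect of over 30% in size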
#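 HEK-293-SNCA-luc cells (1500/well) plated 24 h, then exposed 24 h to a dilution series; GF-AFC added 30 min at 37C, fluorescence 405/540 nm; normalised to medium-only and DMSO wells, Hill fit.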
# Npr1 antag conf: Natriuretic polypeptide receptor (hNpr1) antagonism - Confirmation. shares compounds with NPR1 antag. HEK293 hNpr1 cGMP GloSensor luminescence, ANP-stimulated. Potency, µM (top dose mostly 57.6 µM), without a hit: top-dose activity change, negative = inhibition, most hits filed as inhibitors. 1,400 compounds, 76% hits. AID 1347044, 2019; calls by dose curve; note: nearly all actives have a fitted effect of over 70% in size
# NPR2 antag: Natriuretic polypeptide receptor (hNpr2) antagonism - Subtype selectivity assay; shares compounds with NPR1 antag; 1,400 compounds, 67% hits; HEK293 hNpr2 GloSensor cGMP luminescence, CNP-stimulated; Potency, µM (top dose mostly 57.6 µM), for the others: top-dose activity change, negative = inhibition, hits mostly inhibitors; calls by dose curve; note: nearly all actives have a fitted effect of over 70% in size
# FLuc counter: Natriuretic polypeptide receptor (hNpr1) antagonism - Confirmation firefly luciferase (FLuc) inhibition counterscreen | AID 1347047, 2019 | 1,400 compounds, 0.7% hits | shares compounds with NPR1 antag | purified FLuc enzyme, luminescence, Km substrate | Potency, µM (series often up to 57.6 µM), without a hit: top-dose activity change, negative = inhibition, actives largely listed as inhibitors; note: 0% is about no effect
# GloSensor cGMP: Natriuretic polypeptide receptor (hNpr1) antagonism - Counterscreen GloSensor control cell line; shares compounds with NPR1 antag; HEK293 GloSensor cGMP, SNP-stimulated, luminescence; Potency, µM (top dose mostly 57.6 µM), for the others: at the top dose activity change, negative = inhibition, most hits filed as inhibitors; 1,400 compounds, 69% hits; AID 1347051, 2019; calls by dose curve; note: % is set by controls: 0 for no effect and ±100 for the full control effect; nearly all actives have a fitted effect of over 70% in size
# The depositor's hits bear a star; i = inactive; ? = inconclusive; · = no result given; [ ] = dose if it differs, or a comment. Unless noted, calls come from the whole dose curve; as a rule, active = well fitted curve in the direction sought with a large enough effect; inconclusive = small, poorly fitted or top-dose-only effect, or another doubt; inactive = no such curve, though single readings can be large; an effect the other way counts as inactive or inconclusive. Potency is the fitted concentration of half-maximal effect.
SMILES,HEK cytotox,NPR1 antag,NIH3T3 tox,SNCA expr inhib,FLuc inh,HEK293 viab,Npr1 antag conf,NPR2 antag,FLuc counter,GloSensor cGMP
CCNC(=O)N1CC(C(=O)NCc2cccc(C)c2)CC(c2ccc(F)c(C)c2)C1 (configuration not stated),?,22µM*,?,?,i,-17%,?,?,0%,?
COc1ccc(CN2CCOc3nc(-c4cccc(C(F)(F)F)c4)ncc3C2=O)cc1,?,32µM*,?,14%[87.6 µM],i,-14%[87.6 µM],35µM*,35µM*,-6%[86.2 µM],40µM*
CN(Cc1cccnc1)Cc1nc(C2(O)CCN(Cc3ccc(C(F)(F)F)cc3)CC2)cs1,-58%,1µM*,-46%,?,i,-22%,0.86µM*,1.7µM*,0%,0.86µM*
COCCN1C(=O)c2ccccc2C(C(=O)Nc2cc(C)ccc2OC)C12CCCCC2 (configuration not stated),?,?,-16%,-9%,i,-12%,22µM*,12µM*,-3%,8%
Cc1ccc(C2(C(=O)NC(C)c3cnc(-c4ccncc4)nc3C)CC2)cc1 (configuration not stated),?,?,?,-12%,i,8%,?,?,3%,-6%
COc1ccc2[nH]c3c(c2c1)CCN(C)C31CCN(C(=O)c2cc(C)nn2C)CC1,?,-4%,-19%,2%,i,4%[12.5 µM],·,·,·,·
CN(C)C(=O)c1cc(-c2ccccc2F)cc2c1OCCN2Cc1cccnc1,?,-25%[70.6 µM],-28%[138 µM],?,i,-13%[87.6 µM],?,-25%[86.2 µM],1%[86.2 µM],-25%[86.2 µM]
Cc1ccccc1C(=O)N1CCC2(CC1)N=C(c1ccc(Br)cc1)NO2,?,14µM*,?,3%,i,-18%,27µM*,24µM*,2%,24µM*
COc1ccc2[nH]c(C(=O)N[C@H]3COC[C@H]3Cc3cc(C)no3)c(C)c2c1,?,1%,?,15%,i,6%,·,·,·,·
CSc1ccc(CNC(=O)C2CCN(c3cc(C(F)(F)F)ncn3)CC2)cc1,?,13µM*,?,?,i,11%,19µM*,22µM*,4%,15µM*
O=C(C1Cn2cccc2C(=O)N1Cc1ccccc1)N1CCN(c2ncccn2)CC1 (configuration not stated),4%,-16%,-27%,2%,i,19%,·,·,·,·
CC(C)(Oc1nn(Cc2cccc(Cl)c2)c2ccccc12)C(=O)N1CCN(CCO)CC1,?,?,?,15%,i,-9%,?,?,4%,-2%
O=C(c1cc(F)ccc1F)N1CCN(c2cc(-c3ccc(Cl)cc3)[nH]n2)CC1,35µM*,?,28µM*,?,i,-20%,27µM*,24µM*,1%,31µM*
COc1cc(CN2CCC(C)(NC(C)=O)CC2)cc(-c2ccncc2)c1,·,·,·,·,·,·,22µM*,8.9µM*,2%[86.2 µM],-18%[86.2 µM]
CCc1ccccc1OCCN(C)Cc1ncc[nH]1,-16%,2%,-17%,-1%,i,-4%,·,·,·,·
COc1ccc(C2Cn3cnc(C(=O)N4CCC(C(=O)Nc5ccc(F)c(F)c5)CC4)c3CO2)cc1 (configuration not stated),-2%,-12%,-5%,19%,i,6%,·,·,·,·
COc1ccccc1-n1c(=O)c(C(=O)N2CCN(C(=O)c3cccc(Cl)c3)CC2)nc2cccnc21,-3%,·,1%,2%,·,-3%,·,·,·,·
COCCn1c(=O)c(C(=O)N2CCN(Cc3ccccc3)CC2)nc2cccnc21,-3%,·,i,13%,·,2%,·,·,·,·
Cn1nccc1-c1ncc2c(n1)OCCN(Cc1ccc(F)cc1F)C2=O,?,35µM*,?,9%[87.6 µM],i,2%[87.6 µM],35µM*,35µM*,5%[86.2 µM],40µM*
Cc1nn(Cc2ccccc2)c(C)c1[C@@H]1C=C[C@@H](NS(=O)(=O)c2cccs2)C1,?,?,?,-5%[87.6 µM],i,-4%[87.6 µM],?,?,-2%[86.2 µM],?
CNc1cc(C)nc(N2C[C@H]3CN(C(=O)N(C)C)C[C@@]3(C(=O)O)C2)n1,-9%,0%,-1%,27%,i,0%,·,·,·,·
COc1ccc(-n2nc(C)c([C@H]3C=C[C@@H](OC(=O)N[C@H](C)c4ccccc4)C3)c2C)cc1,14µM*,11µM*,?,-15%[87.6 µM],i,?,9.9µM*,13µM*,-15%[86.2 µM],8.9µM*
COc1ccc(CN2CCNc3cc(-c4ccnc(C)c4)ncc3C2)cc1O,?,0%[70.6 µM],?,120%[87.6 µM],?,-14%[87.6 µM],·,·,·,·
C1CCC(CN2CCCC(c3nc(CCOCC4CCOCC4)no3)C2)CC1 (configuration not stated),?,-14%,-25%,9%,i,1%,·,·,·,·
